The OligoGym collection

Key:
Experiment in all cases: pooled miR-30 sensor sort-seq; sequence = guide strand
Conditions in all cases: shRNA
[1] = biological target: ALOX12B
[2] = biological target: ALG10B
[3] = biological target: ALDH9A1
[4] = biological target: ALG3
[5] = biological target: AP3B1
[6] = biological target: APOBEC3A
[7] = biological target: ARHGAP30
[8] = biological target: ARPC4
[9] = biological target: ASCL1
[10] = biological target: ASNSD1
[11] = biological target: ASF1A
[12] = biological target: ASPRV1
Further: reference of the scale not given here.

TGCACATAGTTGCAGTACCAAG
sensor-assay potency score (higher = more potent) [1]: -2.04

TAATTTTGCTAGGAGACAGGAG
sensor-assay potency score (higher = more potent) [2]: -0.56

TTAAAGGGTAGCTCCACTGGTG
sensor-assay potency score (higher = more potent) [3]: -0.285

ATAGATCAAGAAGACAAGCAGC
sensor-assay potency score (higher = more potent) [4]: -0.15

TTGCAGTCCAACAGGCCGCGGA
sensor-assay potency score (higher = more potent) [1]: -0.697

TTGATGAGTGGACCCATCCTTG
sensor-assay potency score (higher = more potent) [3]: -0.479

TCTCATGTAATATCCATCCTTT
sensor-assay potency score (higher = more potent) [3]: -0.314

TTGCTTTAGATCTTCATTCTTC
sensor-assay potency score (higher = more potent) [5]: 0.267

TTAAAAATCTACTTGATCGGGA
sensor-assay potency score (higher = more potent) [6]: 0.68

TGTGGATCCATCAAGTGTCTGG
sensor-assay potency score (higher = more potent) [6]: -0.129

TGCACAGCTCTTTAGCACCTGG
sensor-assay potency score (higher = more potent) [7]: -0.978

TTTCACAGCAATGCTGACCCGG
sensor-assay potency score (higher = more potent) [8]: -0.244

TTACTCATCTTCTTGTTGGCCG
sensor-assay potency score (higher = more potent) [9]: 0.746

TAAATCTTGACTGAAATGCTCA
sensor-assay potency score (higher = more potent) [10]: -0.203

TATTAGGACTGTCAGCAGCAGC
sensor-assay potency score (higher = more potent) [10]: -1.12

TAATAAATTCTTGTCCTCGATA
sensor-assay potency score (higher = more potent) [11]: -1.01

TATAAAGTAAGACACATTGGTG
sensor-assay potency score (higher = more potent) [9]: -0.186

TAACTCTGTCATCACGACCAAG
sensor-assay potency score (higher = more potent) [10]: -0.98

TTGCTTGGGCGCTGACTTGTGA
sensor-assay potency score (higher = more potent) [9]: -0.493

TAAACCAATGTCTACAGCTTAT
sensor-assay potency score (higher = more potent) [9]: -1.49

ATTCTCTTCAGCTTCAACCTTT
sensor-assay potency score (higher = more potent) [10]: 0.221

TTACATAATAGCCAACTCTAAT
sensor-assay potency score (higher = more potent) [11]: -1.16

TAAAACAGAGTCTAAAACTTGA
sensor-assay potency score (higher = more potent) [11]: -0.0289

TTTCTTGACTGCTACACTCAGG
sensor-assay potency score (higher = more potent) [10]: -0.64

TAACATGACATTTAGTGAGTTT
sensor-assay potency score (higher = more potent) [11]: -0.448

TCTAACATGACATTTAGTGAGT
sensor-assay potency score (higher = more potent) [11]: 0.228

TCCACCTTACTCATCTTCTTGT
sensor-assay potency score (higher = more potent) [9]: -0.496

TTTTTCACCAATTCCTCGGGGT
sensor-assay potency score (higher = more potent) [10]: 0.495

TTGAAGCTTAGAAAAGTCTGGT
sensor-assay potency score (higher = more potent) [11]: -0.243

TGTCGCTTGACTTGCTTGGGCG
sensor-assay potency score (higher = more potent) [9]: -1.29

TAATTTTCCATTCCAAGTCTTC
sensor-assay potency score (higher = more potent) [11]: -0.557

TTTGAAGCTTAGAAAAGTCTGG
sensor-assay potency score (higher = more potent) [11]: 0.13

TTAGATGCCAAAATATTCCTTT
sensor-assay potency score (higher = more potent) [11]: 0.414

TTGGATTACTGCTCTCTGCATC
sensor-assay potency score (higher = more potent) [11]: -0.437

TTTGTCATCAACAGCAGCTTGA
sensor-assay potency score (higher = more potent) [12]: -0.258

TACATTAACAACATTTCTATAA
sensor-assay potency score (higher = more potent) [9]: -1.04
